MITF primary: MITF inhibitors, primary screen, biochemical, AlphaScreen, human; AlphaScreen MITF homodimerization, bead proximity signal; inhibition, % at 2.6 µM; actives 0.91% (n = 650,000); in the data active means inhibition above about 50%;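 further: 0% = vehicle wells with protein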
GPR151 ag: activators of human GPR151, primary screen, cell-based, PathHunter beta-arrestin, luminescence | G-protein coupled receptor 151 (Homo sapiens), Q8TDV0 | PathHunter beta-arrestin GPR151 cells | activation, % at 11.2 µM | actives 1% (n = 650,000); in the data active means activation above about 4.9%;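 further: 0% = median of compound wells and 100% = cells with positive control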
FBW7 activator: FBW7 E3 ligase activators, primary screen, biochemical, AlphaScreen, human | normalized activity (activation), % at 26.1 µM | AlphaScreen FBW7–phospho-cyclin E peptide binding, activator screen | AID 1259310, 2017 | actives 0.13% (n = 650,000); in the data active means normalized activity above about 1.9%;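 further: purified mutant Fbw7 with reduced substrate affinity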
Target sequence (Q969H0 whole entry, looked up): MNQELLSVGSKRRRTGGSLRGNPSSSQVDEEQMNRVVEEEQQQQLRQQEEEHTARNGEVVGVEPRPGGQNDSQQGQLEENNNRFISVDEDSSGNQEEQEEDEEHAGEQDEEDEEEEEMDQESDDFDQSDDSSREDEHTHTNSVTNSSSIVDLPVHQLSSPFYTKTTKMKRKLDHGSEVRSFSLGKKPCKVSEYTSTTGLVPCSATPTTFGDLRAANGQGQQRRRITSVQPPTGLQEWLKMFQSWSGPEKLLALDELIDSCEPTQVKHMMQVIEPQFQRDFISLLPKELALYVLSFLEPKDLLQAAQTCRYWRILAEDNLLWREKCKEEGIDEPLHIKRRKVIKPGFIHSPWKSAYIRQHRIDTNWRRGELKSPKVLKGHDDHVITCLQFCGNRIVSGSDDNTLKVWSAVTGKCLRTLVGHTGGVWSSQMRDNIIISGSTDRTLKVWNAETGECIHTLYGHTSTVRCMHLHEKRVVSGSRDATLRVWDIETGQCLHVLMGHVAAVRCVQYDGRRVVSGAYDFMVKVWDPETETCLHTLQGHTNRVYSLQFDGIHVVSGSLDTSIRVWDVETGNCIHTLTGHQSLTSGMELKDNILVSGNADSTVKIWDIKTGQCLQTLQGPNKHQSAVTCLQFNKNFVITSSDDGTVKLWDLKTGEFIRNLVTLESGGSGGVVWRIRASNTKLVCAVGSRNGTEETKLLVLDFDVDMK
TEAD-YAP block: TEAD-YAP interaction inhibition, primary screen, TEAD-YAP interaction inhibitor project, luminescence, HEK-TIYL cells. AID 1259422, 2018. inhibition, % at 9.12 µM. TEAD-Gal4/YAP UAS-luciferase luminescence. actives 1.4% (n = 640,000); in the data active means inhibition above about 32%;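 further: 0% = median of test compound wells and 100% = reference inhibitor wells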
Active calls of the source: *. An excerpt weighted towards active compounds, which were near 3.4% of everything screened.

SMILES | MITF primary | GPR151 ag | FBW7 activator | TEAD-YAP block
O=C(NCc1cccs1)C1CC12CCN(Cc1ccc3c(c1)CCO3)CC2 (configuration not stated) | -9 | 0 | 0 | -4
COc1ccc(OCCN(C)C2CCCCC2)cc1 | 11 | -1 | 0 | -11
CCN(CC)c1ccc(/C=C(/C#N)C(=O)Nc2ccc(O)cc2)cc1 | 17 | 0 | 0 | 40*
CCOC(=O)C1CCN(Cc2ccc(F)cc2)CC1 | 19 | 0 | 0 | 10
CCOc1ccc(/C=N/NC(=O)c2ccc(F)cc2)cc1 | 13 | -2 | 0 | -34
CC(Sc1ccccc1)C(=O)Nc1cccc([N+](=O)[O-])c1 (configuration not stated) | 5 | 2 | 0 | -12
C=CCn1c(Cl)c(/C=N/NC(=O)OCC)s/c1=N\S(=O)(=O)c1cccs1 | 8 | 4 | 1 | 45*
NC(=O)c1ccc(Nc2ncc(Cl)c(-c3ccccc3)n2)cc1 | 18 | 0 | 2.6* | -6
COc1ccc(-c2nc(NCc3nc4ccccc4[nH]3)c3ncn(-c4ccsc4)c3n2)cc1 | 16 | 1 | 0 | 27
O=[N+]([O-])c1cccc(CN2CCC(N3CCN(Cc4ccccc4)CC3)CC2)c1 | 23 | -1 | 0 | -6
COc1cc(C(=O)Oc2ccc3c(=O)c(Oc4ccc(C(C)(C)C)cc4)coc3c2)cc(OC)c1OC | -6 | -1 | 0 | 80*
Cc1ccc2nc(-c3cccc(N)c3)[nH]c2c1 | 0 | -8 | 0 | 60*
CCOc1cc(/C=C(/C#N)C(=O)Nc2ccc(O)cc2)ccc1O | -12 | 1 | 0 | 50*
O=C(COc1ccccc1)NC(=S)Nc1ccc(Cl)cn1 | 9 | 3 | 0 | -3
CCC(c1nnnn1CCOC)N(Cc1cc2ccc(OC)cc2[nH]c1=O)C1CCCC1 (configuration not stated) | -2 | 1 | 0 | 58*
O=[N+]([O-])c1cccc(S(=O)(=O)N2CCCC(c3nc(-c4cccs4)no3)C2)c1 (configuration not stated) | 7 | -1 | 3.0* | -5
N#CC1=C(N)OC2=C(C(=O)CC(c3ccccc3)C2)C1c1c(Cl)cccc1[N+](=O)[O-] (configuration not stated) | 12 | -1 | 1 | 41*
COc1ccccc1N1CCN(c2nnnn2-c2ccccc2)CC1 | 3 | -1 | 0 | 37*
COc1ccc(Br)cc1C1C(C#N)=C(N)Oc2cc3c(cc21)OCO3 (configuration not stated) | -14 | 0 | 0 | 47*
NC(=O)c1[nH]ncc1Nc1nccc(-c2ccccc2)n1 | 6 | -1 | 0 | -14
CSc1nc2sccn2c(=O)c1C(=O)N1CCOCC1 | 4 | 1 | 0 | 3
O=C(CSc1nc(NCC2CCCO2)c2ccccc2n1)N1CCN(c2ccccc2)CC1 (configuration not stated) | 4 | 1 | 0 | 13
O=S(=O)(NCc1cccnc1)c1cccc(Cl)c1Cl | 6 | 4 | 0 | -12
O=C(O)Cc1ccc(N2C(=O)/C(=C\c3ccco3)SC2=S)cc1 | 76* | -2 | -1 | 6
CCOc1ccc(/C=N\NC(=O)c2ccccn2)cc1 | 18 | -6 | 0 | 36*
SMILES | MITF primary | GPR151 ag | FBW7 activator | TEAD-YAP block
Cc1ccc(NC(=O)CN2CCC(C(=O)N3CCN(Cc4ccccc4)CC3)CC2)cc1 | 27 | -1 | 0 | 11
COc1ccc(CN2CCN(Cc3cccn3-c3ccccn3)CC2CCO)cc1C (configuration not stated) | 0 | 0 | 0 | -1
Cc1cc(NC(=O)C(C)NCc2ccc(F)cc2)no1 (configuration not stated) | 14 | 1 | 0 | -42
Cc1nn(C)c(C)c1NS(=O)(=O)c1ccc(C(C)(C)C)cc1 | -10 | 0 | 0 | 55*
CS(=O)(=O)N1CCN(Cc2ccccc2[N+](=O)[O-])CC1 | 11 | 1 | 1 | 13
CC1CCCN(C(=O)C2CCN(Cc3ccccn3)CC2)C1 (configuration not stated) | 18 | 3 | 0 | 4
CC(=O)N1CCc2ccc(NS(=O)(=O)c3ccc(C(C)(C)C)cc3)cc21 | 7 | 2 | 0 | 32*
COc1ccccc1Nc1ccc(NC(=S)NCCN2CCOCC2)cc1 | 13 | -1 | 0 | 1
Cc1cccc(C)c1N(C)S(=O)(=O)c1ccc2[nH]cc(C(=O)NCc3cccnc3)c(=O)c2c1 | 0 | 3 | 0 | 34*
CCCC(=O)Nc1ccccc1C(=O)Nc1cccc(C(=O)O)c1 | 2 | 4 | 0 | 14
CCCCC(=O)Nc1cc(OC)c(OC)cc1C(=O)O | -1 | 1 | 2.2* | 5
COc1cc(/C=C2\SC(=Nc3cc(C)cc(C)c3)NC2=O)cc(I)c1OC | -5 | 0 | 0 | 5
CC(C)OCCCNC(=O)c1cc(-c2cccs2)nc2ccccc12 | -1 | 0 | 0 | 36*
COc1ccc2ccccc2c1C1C(C(C)=O)=C(C)N=c2s/c(=C\c3ccc(O)cc3)c(=O)n21 (configuration not stated) | 16 | 0 | 0 | -6
Oc1ccc(/C=N/Nc2ncc(Br)cn2)c(O)c1 | 65* | -3 | -1 | -37
O=C(CSCC(=O)N1CCCCC1)Nc1nc(-c2cccs2)cs1 | 10 | -1 | 0 | -5
O=C(NC1CCCCCC1)c1cccc(N2CCCC2=O)c1 | -12 | -1 | 0 | 61*
CCOc1cc(-c2nc3c(=O)n(C)c(=O)nc-3n(C)n2)ccc1OC(C)C | 21 | -3 | 0 | 95*
O=S(=O)(NCc1ccncc1)c1cccc(Cl)c1Cl | 17 | -1 | 0 | 35*
C=CCN1C(=O)c2oc3ccccc3c(=O)c2C1c1ccc(O)c(OC)c1 (configuration not stated) | 2 | 1 | 0 | -4
CC(C)c1ccc(NS(=O)(=O)c2cccc3cnccc23)cc1 | 17 | 0 | 0 | 56*
CN1CCN(c2ncn(-c3ccc(Nc4ncc(F)c(-c5cccc(N6CCOCC6)c5)n4)cc3)n2)CC1 | 17 | 1 | 0 | 62*
COc1cccc(/C=N/NC(=O)c2cc(C34CC5CC(CC(C5)C3)C4)[nH]n2)c1O | 12 | 0 | 0 | 40*
COc1ccc(OC)c(C2C(C#N)=C(N)OC3=C2C(=O)CC(c2ccccc2)C3)c1 (configuration not stated) | 6 | 0 | 0 | 47*
COCCCNS(=O)(=O)c1ccc(OC)c(I)c1 | 4 | -1 | 0 | -2
CCCCNC(=O)CSCc1nc(-c2ccc(C)cc2)oc1C | 18 | 2 | 1 | 4
CCOc1ccc(S(=O)(=O)Nc2ccc3nc(C)n(-c4ccc(F)cc4)c(=O)c3c2)c(OCC)c1 | 25 | -1 | 1 | 50*
Cc1ccc(-c2cccc3cnc(Nc4ccc(-n5cnc(-c6ccccn6)n5)cc4)nc23)cn1 | 28 | 0 | 5.7* | 28
COC(=O)c1cccc(-n2c(C)cc(/C=C(\C#N)C(=O)Nc3ccc(OC)cc3)c2C)c1 | -8 | -1 | 0 | 53*
NC(=O)c1ccc(-c2nc(NCCc3ccc(O)cc3)c3ncn(-c4ccccc4)c3n2)cc1 | -4 | -1 | 0 | 66*

Bioassay records deposited in PubChem by The Scripps Research Institute Molecular Screening Center.
